Assay results as given in the supplement of paper PMC10849652.
The full data set covers some 8,800 targets. This sample favours those with a hit. About 0.5% of all pairs of compound and target were hits. Unmarked numbers belong to inactive results.

Columns and labels:
Assay in all cases: log2 fold change, soluble protein after heating vs DMSO (PISA); higher = thermal stabilisation; K562 lysate, 10 uM; active = over 0.2 and 3.5 SD of the protein, either way, in both replicates (recomputed)
[1] = compound: NCC(=O)Nc1ccc(-n2nc(C(F)(F)F)cc2-c2ccc3c(ccc4ccccc43)c2)cc1
In short: (§1)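 The values are log-two fold changes in thermal stability compared with solvent controls and come from duplicates. They were obtained by TMTpro 16plex LC-MS/MS, with channel sums equalised, on the supernatant after 21,000xg for 90 min. That supernatant came from crude K562 extract at 1 mg/mL protein treated with 10 μM compound for 30 min, heated for 3 min across 48°C-58°C, pooled and brought to 0.5% NP-40 at 4°C.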

vorinostat = compound: O=C(CCCCCCC(=O)Nc1ccccc1)NO [vorinostat]
In short: as §1

silmitasertib = compound: O=C(O)c1ccc2c(c1)nc(Nc1cccc(Cl)c1)c1ccncc12 [silmitasertib]
In short: as §1

[2] = compound: O=C1NC(=O)C(c2cnc3ccccn23)=C1c1cn2c3c(cc(F)cc13)CN(C(=O)N1CCCCC1)CC2
In short: as §1

entospletinib = compound: c1cn2cc(-c3ccc4cn[nH]c4c3)nc(Nc3ccc(N4CCOCC4)cc3)c2n1 [entospletinib]
In short: as §1

Chain of UniProt P09543 (P09543 whole entry, looked up): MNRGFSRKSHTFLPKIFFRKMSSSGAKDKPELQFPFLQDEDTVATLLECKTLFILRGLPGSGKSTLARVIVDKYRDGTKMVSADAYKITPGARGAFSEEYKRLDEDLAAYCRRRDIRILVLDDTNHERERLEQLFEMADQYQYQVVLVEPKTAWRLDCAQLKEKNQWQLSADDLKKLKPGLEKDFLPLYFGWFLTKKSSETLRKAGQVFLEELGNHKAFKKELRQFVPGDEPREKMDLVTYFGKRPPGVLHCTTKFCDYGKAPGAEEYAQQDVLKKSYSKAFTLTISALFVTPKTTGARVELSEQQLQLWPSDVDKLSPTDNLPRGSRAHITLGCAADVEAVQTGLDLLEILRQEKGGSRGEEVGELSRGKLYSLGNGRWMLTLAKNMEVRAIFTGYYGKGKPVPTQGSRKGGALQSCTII
Chain of UniProt P14868 (P14868 whole entry, looked up): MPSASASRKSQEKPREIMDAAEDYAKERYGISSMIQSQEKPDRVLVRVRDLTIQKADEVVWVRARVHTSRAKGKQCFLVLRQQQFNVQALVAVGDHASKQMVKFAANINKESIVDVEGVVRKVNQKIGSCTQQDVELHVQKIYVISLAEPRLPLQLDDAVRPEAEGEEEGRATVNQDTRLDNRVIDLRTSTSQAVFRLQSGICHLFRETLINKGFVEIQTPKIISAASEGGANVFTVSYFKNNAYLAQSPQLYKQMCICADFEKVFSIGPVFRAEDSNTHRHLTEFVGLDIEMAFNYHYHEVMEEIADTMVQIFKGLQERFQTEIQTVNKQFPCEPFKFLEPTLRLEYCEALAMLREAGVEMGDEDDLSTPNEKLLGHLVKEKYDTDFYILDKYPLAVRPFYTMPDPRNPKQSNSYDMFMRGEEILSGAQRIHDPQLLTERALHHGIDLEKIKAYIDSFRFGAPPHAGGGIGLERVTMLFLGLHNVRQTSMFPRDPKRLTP
Chain of UniProt Q92564 (Q92564 whole entry, looked up): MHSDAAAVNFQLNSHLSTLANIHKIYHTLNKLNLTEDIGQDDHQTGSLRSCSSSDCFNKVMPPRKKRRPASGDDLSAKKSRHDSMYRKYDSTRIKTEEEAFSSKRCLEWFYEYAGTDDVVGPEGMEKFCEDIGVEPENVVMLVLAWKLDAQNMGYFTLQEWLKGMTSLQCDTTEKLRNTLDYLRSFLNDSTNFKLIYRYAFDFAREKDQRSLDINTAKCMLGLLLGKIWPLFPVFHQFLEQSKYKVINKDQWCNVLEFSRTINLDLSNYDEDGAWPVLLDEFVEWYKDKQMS
Chain of UniProt Q14203 (Q14203 whole entry, looked up): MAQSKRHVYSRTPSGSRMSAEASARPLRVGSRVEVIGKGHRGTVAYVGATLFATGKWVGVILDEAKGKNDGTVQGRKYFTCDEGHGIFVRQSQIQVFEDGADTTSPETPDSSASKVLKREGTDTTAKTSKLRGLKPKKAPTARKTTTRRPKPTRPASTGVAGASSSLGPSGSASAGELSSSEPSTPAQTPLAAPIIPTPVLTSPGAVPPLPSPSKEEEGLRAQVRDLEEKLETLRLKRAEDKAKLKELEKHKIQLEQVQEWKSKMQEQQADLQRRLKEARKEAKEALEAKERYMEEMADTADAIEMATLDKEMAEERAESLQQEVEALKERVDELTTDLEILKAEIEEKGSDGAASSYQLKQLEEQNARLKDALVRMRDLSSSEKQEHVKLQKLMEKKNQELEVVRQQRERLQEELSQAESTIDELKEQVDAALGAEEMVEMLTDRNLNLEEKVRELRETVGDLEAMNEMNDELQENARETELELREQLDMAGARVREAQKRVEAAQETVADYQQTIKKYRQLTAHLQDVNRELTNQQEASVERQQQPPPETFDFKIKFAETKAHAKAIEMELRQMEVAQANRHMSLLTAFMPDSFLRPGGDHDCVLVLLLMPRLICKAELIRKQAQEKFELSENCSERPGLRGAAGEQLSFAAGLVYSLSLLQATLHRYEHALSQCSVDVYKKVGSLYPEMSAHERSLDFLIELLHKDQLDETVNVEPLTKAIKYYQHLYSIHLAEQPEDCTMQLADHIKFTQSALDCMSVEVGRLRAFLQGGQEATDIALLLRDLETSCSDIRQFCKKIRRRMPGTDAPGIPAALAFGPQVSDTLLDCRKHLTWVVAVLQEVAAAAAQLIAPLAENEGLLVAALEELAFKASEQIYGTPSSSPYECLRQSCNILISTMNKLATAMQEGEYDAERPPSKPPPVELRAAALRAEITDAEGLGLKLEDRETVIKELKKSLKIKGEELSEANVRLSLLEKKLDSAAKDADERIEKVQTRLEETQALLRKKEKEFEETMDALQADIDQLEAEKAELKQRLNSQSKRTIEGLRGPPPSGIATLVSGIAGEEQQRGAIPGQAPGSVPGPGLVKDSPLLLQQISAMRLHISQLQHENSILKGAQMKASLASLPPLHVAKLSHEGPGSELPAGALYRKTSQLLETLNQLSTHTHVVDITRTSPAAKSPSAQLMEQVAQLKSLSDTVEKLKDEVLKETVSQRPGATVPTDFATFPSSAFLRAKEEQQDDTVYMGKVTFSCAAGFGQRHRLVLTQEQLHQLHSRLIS
Chain of UniProt O95628 (O95628 whole entry, looked up): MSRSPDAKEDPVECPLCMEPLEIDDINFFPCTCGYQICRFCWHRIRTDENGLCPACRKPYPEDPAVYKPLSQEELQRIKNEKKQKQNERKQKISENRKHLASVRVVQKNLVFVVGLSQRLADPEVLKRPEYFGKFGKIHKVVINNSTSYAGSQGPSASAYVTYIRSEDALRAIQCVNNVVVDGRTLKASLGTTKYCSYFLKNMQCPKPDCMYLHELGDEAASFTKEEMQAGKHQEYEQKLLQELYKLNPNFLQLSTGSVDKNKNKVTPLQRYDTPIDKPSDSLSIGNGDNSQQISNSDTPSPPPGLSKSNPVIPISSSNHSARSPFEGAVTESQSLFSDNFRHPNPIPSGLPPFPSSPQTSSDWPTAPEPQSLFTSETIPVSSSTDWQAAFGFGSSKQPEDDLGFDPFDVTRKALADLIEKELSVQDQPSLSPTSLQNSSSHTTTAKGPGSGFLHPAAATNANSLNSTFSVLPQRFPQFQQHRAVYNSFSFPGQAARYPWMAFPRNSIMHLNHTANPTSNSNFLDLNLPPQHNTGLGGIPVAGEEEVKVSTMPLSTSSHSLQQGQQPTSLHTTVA
Chain of UniProt P21964 (P21964 whole entry, looked up): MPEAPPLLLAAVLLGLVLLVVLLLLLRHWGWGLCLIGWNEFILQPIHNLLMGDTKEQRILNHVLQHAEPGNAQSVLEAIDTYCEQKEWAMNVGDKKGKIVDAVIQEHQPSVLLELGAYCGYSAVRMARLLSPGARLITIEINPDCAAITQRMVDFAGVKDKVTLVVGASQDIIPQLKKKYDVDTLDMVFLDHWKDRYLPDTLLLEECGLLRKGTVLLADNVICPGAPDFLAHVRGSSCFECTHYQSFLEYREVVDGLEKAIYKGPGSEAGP
Chain of UniProt Q9H4E7 (Q9H4E7 whole entry, looked up): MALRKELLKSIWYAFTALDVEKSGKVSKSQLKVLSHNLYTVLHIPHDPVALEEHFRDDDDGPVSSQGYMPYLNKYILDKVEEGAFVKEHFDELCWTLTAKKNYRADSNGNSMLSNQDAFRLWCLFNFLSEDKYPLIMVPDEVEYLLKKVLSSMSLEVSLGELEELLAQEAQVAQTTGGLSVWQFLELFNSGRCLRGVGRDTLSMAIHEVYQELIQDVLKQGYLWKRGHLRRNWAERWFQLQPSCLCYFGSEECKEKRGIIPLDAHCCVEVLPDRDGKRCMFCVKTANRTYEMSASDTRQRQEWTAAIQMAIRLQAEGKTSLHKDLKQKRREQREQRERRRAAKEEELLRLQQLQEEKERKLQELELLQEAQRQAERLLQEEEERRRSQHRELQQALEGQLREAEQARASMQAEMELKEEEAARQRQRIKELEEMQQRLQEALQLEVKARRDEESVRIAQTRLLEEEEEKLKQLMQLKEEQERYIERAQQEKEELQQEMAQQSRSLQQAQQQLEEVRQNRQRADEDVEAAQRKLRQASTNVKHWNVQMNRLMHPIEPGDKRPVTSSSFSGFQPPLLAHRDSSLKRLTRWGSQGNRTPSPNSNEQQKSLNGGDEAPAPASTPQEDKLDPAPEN
Chain of UniProt Q9HCG8 (Q9HCG8 whole entry, looked up): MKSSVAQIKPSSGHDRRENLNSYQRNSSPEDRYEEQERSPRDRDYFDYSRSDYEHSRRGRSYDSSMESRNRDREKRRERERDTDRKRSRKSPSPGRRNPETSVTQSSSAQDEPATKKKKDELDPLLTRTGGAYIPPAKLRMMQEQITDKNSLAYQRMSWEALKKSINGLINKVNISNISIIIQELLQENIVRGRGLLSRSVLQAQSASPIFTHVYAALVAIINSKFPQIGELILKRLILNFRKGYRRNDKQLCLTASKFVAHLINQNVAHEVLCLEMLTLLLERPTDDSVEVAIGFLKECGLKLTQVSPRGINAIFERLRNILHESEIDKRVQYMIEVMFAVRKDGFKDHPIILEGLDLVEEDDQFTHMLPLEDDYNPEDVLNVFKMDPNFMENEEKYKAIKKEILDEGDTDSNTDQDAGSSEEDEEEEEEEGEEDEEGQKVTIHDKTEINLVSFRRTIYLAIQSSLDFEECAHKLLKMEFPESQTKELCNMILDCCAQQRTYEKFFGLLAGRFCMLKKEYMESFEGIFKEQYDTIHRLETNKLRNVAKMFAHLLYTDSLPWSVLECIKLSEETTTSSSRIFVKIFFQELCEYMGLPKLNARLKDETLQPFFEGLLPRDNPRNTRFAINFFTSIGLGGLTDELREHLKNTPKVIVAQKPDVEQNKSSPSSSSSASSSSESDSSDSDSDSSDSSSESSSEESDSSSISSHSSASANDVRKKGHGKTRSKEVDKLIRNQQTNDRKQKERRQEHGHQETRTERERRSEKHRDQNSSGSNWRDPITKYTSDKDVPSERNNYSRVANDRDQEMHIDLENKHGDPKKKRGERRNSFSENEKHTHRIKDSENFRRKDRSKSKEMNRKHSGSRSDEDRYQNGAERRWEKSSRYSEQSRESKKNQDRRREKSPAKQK

Target | log2 fold change [1] | log2 fold change (vorinostat) | log2 fold change (silmitasertib) | log2 fold change [2] | log2 fold change (entospletinib)
CSNK2A2 (UniProt P19784) | 0.383 | -0.105 | 0.879 (active) | -0.008 | 0.466
CNOT4 isoform 9 (UniProt O95628) | 0.036 | 0.098 | 0.044 | -0.031 | 0.009
DAZAP1 (UniProt Q96EP5) | 0.032 | -0.031 | 0.014 | 0.032 | -0.001
COMT (UniProt P21964) | -0.106 | -0.294 (active) | 0.04 | 0.007 | 0.015
CLASP2 isoform 3 (UniProt O75122) | 0.035 | -0.329 (active) | -0.033 | -0.02 | 0.005
DARS (UniProt P14868) | 0.003 | -0.327 (active) | 0.056 | 0.019 | 0.035
CXorf38 (UniProt Q8TB03) | 0.092 | -0.227 (active) | -0.013 | 0.042 | -0.073
DEF6 (UniProt Q9H4E7) | 0.085 | -0.416 (active) | 0.032 | -0.045 | 0.022
DICER1 (UniProt Q9UPY3) | 0.022 | -0.58 (active) | 0.042 | 0.001 | -0.004
DIAPH1 (UniProt O60610) | 0.013 | -0.014 | 0.009 | -0.02 | -0.003
DPH5 isoform 5 (UniProt Q9H2P9) | -0.046 | -0.06 | -0.015 | 0.077 | -0.011
CMSS1 (UniProt Q9BQ75) | 0.025 | -0.272 (active) | 0.038 | -0.024 | -0.013
COQ9 (UniProt O75208) | 0.005 | 0.084 | 0.002 | 0.031 | -0.012
DCUN1D4 isoform 3 (UniProt Q92564) | 0.066 | 0.128 | -0.031 | -0.121 | -0.096
CNP (UniProt P09543) | -0.017 | -0.298 (active) | -0.001 | 0.059 | 0.017
CTPS2 (UniProt Q9NRF8) | 0.006 | 0.327 (active) | 0.007 | -0.034 | 0.019
CTNNBL1 (UniProt Q8WYA6) | -0.026 | -0.046 | -0.044 | -0.025 | -0.011
DHFR (UniProt P00374) | -0.045 | -0.214 | 0.133 | 0 | 0.002
CPT1A (UniProt P50416) | -0.033 | 0.406 (active) | -0.001 | -0.002 | -0.06
DLD (UniProt P09622) | -0.003 | -1.96 (active) | 0.004 | 0.008 | 0.01
CLP1 (UniProt Q92989) | 0.011 | -0.307 (active) | 0.029 | -0.027 | 0.008
DCTN1 (UniProt Q14203) | 0.011 | -0.261 (active) | -0.003 | 0.012 | 0.001
DIAPH1 (UniProt H9KV28) | -0.002 | 0.087 | 0.084 | -0.083 | -0.113
CWC22 (UniProt Q9HCG8) | -0.012 | -0.156 | 0.032 | -0.016 | 0.015
